# Laboratory results taken from paper PMC11062922 (Nature Chemical Biology, 2023).
# Read-outs that look alike come from different tables or passages of the source.
# Tests used:
# Set-up in all cases: species or system human, MV4-11 + K-562 + COLO205 + SK-N-BE2 + OVCAR-8
# ABL2 = settings: read-out: apparent Kd, n = 1
# ACVR1B = settings: read-out: apparent Kd; compound concentrations:100 nM and 1000 nM (sheet 'Samples'); n = 1
# BTK = settings: read-out: apparent Kd, n = 1
# CIT = settings: read-out: apparent Kd; compound concentrations:100 nM and 1000 nM (sheet 'Samples'); n = 1
# EPHB1 = settings: read-out: apparent Kd, n = 1
# LCK = settings: read-out: apparent Kd, n = 1
# MAPK14 = settings: read-out: apparent Kd, n = 1
# RPS6KA3 = settings: read-out: apparent Kd; compound concentrations:100 nM and 1000 nM (sheet 'Samples'); n = 1
# BUB1 = settings: read-out: apparent Kd, n = 1
# AURKB = settings: read-out: apparent Kd, n = 1
# NUAK2 = settings: read-out: apparent Kd, n = 1
# PAK6 = settings: read-out: apparent Kd, n = 1
# RPS6KB1 = settings: read-out: apparent Kd; compound concentrations: 100 nM and 1000 nM (sheet 'Samples'), CATDS: 1.09553659906664E-2; n = 1
# IRAK3 = settings: read-out: apparent Kd; compound concentrations: 100 nM and 1000 nM (sheet 'Samples'), CATDS: 4.4859937900589397E-2; n = 1
# MAP3K11 = settings: read-out: apparent Kd, n = 1
# MARK2 = settings: read-out: apparent Kd; compound concentrations:100 nM and 1000 nM (sheet 'Samples'); n = 1
# [1] = compound concentrations:100 nM and 1000 nM (sheet 'Samples')
smiles,measurement,setting,value
Cc1ccc2c(-c3ccncc3)c(-c3ccc(F)cc3)nn2c1.Cl [GW461484A],potency estimated from few doses,ABL2; [1],571 nM
same,potency estimated from few doses,ACVR1B,696 nM
same,potency estimated from few doses,BTK; [1],801 nM
same,potency estimated from few doses,CIT,2120 nM
same,potency estimated from few doses,EPHB1; [1],384 nM
same,potency estimated from few doses,LCK; [1],730 nM
same,potency estimated from few doses,MAPK14; [1],465 nM
same,potency estimated from few doses,RPS6KA3,1950 nM
Cl.NCc1ccc(-c2nc(-c3ccc(Cl)c(O)c3)c(-c3ccncc3)[nH]2)cc1 [SB-476429-A],potency estimated from few doses,BUB1; [1],2020 nM
same,potency estimated from few doses,MAPK14; [1],113 nM
CN(c1ccc(NC(=O)Nc2cccc(Cl)c2)cc1)c1ccnc(N)n1.Cl [GW830707A],potency estimated from few doses,"ABL2; compound concentrations: 100 nM and 1000 nM (sheet 'Samples'), CATDS: 3.1249349132144801E-2",18.9 nM
same,potency estimated from few doses,"AURKB; compound concentrations: 100 nM and 1000 nM (sheet 'Samples'), CATDS: 1.11325754696811E-2",1010 nM
same,potency estimated from few doses,"BTK; compound concentrations: 100 nM and 1000 nM (sheet 'Samples'), CATDS: 1.93862363831281E-2",58.1 nM
same,potency estimated from few doses,"EPHB1; compound concentrations: 100 nM and 1000 nM (sheet 'Samples'), CATDS: 2.4630351484746099E-2",31.2 nM
same,potency estimated from few doses,"LCK; compound concentrations: 100 nM and 1000 nM (sheet 'Samples'), CATDS: 1.1469376819807401E-2",788 nM
same,potency estimated from few doses,"NUAK2; compound concentrations: 100 nM and 1000 nM (sheet 'Samples'), CATDS: 1.08459098062964E-2",1270 nM
same,potency estimated from few doses,"PAK6; compound concentrations: 100 nM and 1000 nM (sheet 'Samples'), CATDS: 1.07398015427933E-2",1390 nM
same,potency estimated from few doses,RPS6KB1,1160 nM
Cc1ccc(Nc2ccnc(Nc3ccc4c(c3)CS(=O)(=O)C4)n2)cc1O.Cl [GW579362A],potency estimated from few doses,"ABL2; compound concentrations: 100 nM and 1000 nM (sheet 'Samples'), CATDS: 4.4791805431594098E-2",448 nM
same,potency estimated from few doses,IRAK3,446 nM
same,potency estimated from few doses,"MAP3K11; compound concentrations: 100 nM and 1000 nM (sheet 'Samples'), CATDS: 2.6959638591647499E-2",1770 nM
same,potency estimated from few doses,"MAPK14; compound concentrations: 100 nM and 1000 nM (sheet 'Samples'), CATDS: 2.9505107428945899E-2",1290 nM
O=C1NC(=O)C(N2CCc3ccccc32)=C1c1ccccc1Cl [SB-373598],potency estimated from few doses,ABL2; [1],329 nM
same,potency estimated from few doses,AURKB; [1],466 nM
same,potency estimated from few doses,BTK; [1],124 nM
same,potency estimated from few doses,BUB1; [1],1690 nM
same,potency estimated from few doses,EPHB1; [1],373 nM
same,potency estimated from few doses,LCK; [1],138 nM
same,potency estimated from few doses,MAP3K11; [1],1040 nM
same,potency estimated from few doses,MARK2,1350 nM
same,potency estimated from few doses,NUAK2; [1],780 nM
same,potency estimated from few doses,PAK6; [1],419 nM
same,potency estimated from few doses,RPS6KA3,966 nM
Cl.Nc1c(C(=O)c2cccc(C#CCN3CCCCC3)c2)cnn1-c1ccc(F)cc1 [RO1154461-001],potency estimated from few doses,"ABL2; compound concentrations: 100 nM and 1000 nM (sheet 'Samples'), CATDS: 1.9255632348685402E-2",323 nM
same,potency estimated from few doses,"BTK; compound concentrations: 100 nM and 1000 nM (sheet 'Samples'), CATDS: 1.2670518401124599E-2",863 nM
same,potency estimated from few doses,"BUB1; compound concentrations: 100 nM and 1000 nM (sheet 'Samples'), CATDS: 1.00986377445768E-2",1860 nM
same,potency estimated from few doses,"EPHB1; compound concentrations: 100 nM and 1000 nM (sheet 'Samples'), CATDS: 2.02427776556733E-2",292 nM
same,potency estimated from few doses,"LCK; compound concentrations: 100 nM and 1000 nM (sheet 'Samples'), CATDS: 1.3782974497271E-2",687 nM
same,potency estimated from few doses,"NUAK2; compound concentrations: 100 nM and 1000 nM (sheet 'Samples'), CATDS: 1.07977981674066E-2",1430 nM
same,potency estimated from few doses,"PAK6; compound concentrations: 100 nM and 1000 nM (sheet 'Samples'), CATDS: 1.2359364494815299E-2",927 nM
